Assay results as given in the supplement of paper PMC10127200.
Where a name gives a salt, the structure may show the parent alone.

How the values were obtained:
Test in all cases: Euclidean distance of Cell Painting phenotypic profile (signed KS, 77 features) to DMSO centroid (dimensionless distance); 5 or 10 uM (library dependent); higher = stronger phenotypic change vs DMSO (phenoactivity)
Conditions in all cases: 48 h
786-O = test system: 786-O
How it was run: (§1)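 Library compounds were applied at 10 or 5 uM, depending on the library, with 0.1% DMSO final, for 48 h to five cancer lines and a healthy fibroblast line. After staining, cells were imaged confocally at 20X across 9 fields per well, and Harmony extracted 77 features, each scored as a signed Kolmogorov-Smirnov statistic against vehicle wells on the same plate. Phenoactivity is the Euclidean distance between each profile and the median vehicle profile, with profiles first plate-position corrected, correlation-weighted and averaged over replicates at the top dose.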

A549 = test system: A549
How it was run: as §1

DU145 = test system: DU145
How it was run: as §1

FB = test system: FB
How it was run: as §1

HEPG2 = test system: HEPG2
How it was run: as §1

OVCAR4 = test system: OVCAR4
How it was run: as §1

Structure (SMILES)	Euclidean distance (786-O)	Euclidean distance (A549)	Euclidean distance (DU145)	Euclidean distance (FB)	Euclidean distance (HEPG2)	Euclidean distance (OVCAR4)
O=C(c1cncc(Br)c1)N1CCC(N2CCCC2)CC1	0.781	0.805	0.843	1.31	1.28	0.898
C=C[C@H]1CN2CC[C@H]1C[C@@H]2[C@@H](O)c1ccnc2ccc(OC)cc12 [Quinidine sulfate]	0.69	0.88	1.08	0.954	0.831	
S=c1nc[nH]c2nc[nH]c12 [6-Mercaptopurine (6-MP) Monohydrate]	1.29	0.49	0.673	0.989	1.81	0.591
CN(C)c1cc(NC(=O)CNC(C)(C)C)c(O)c2c1C[C@H]1C[C@H]3[C@H](N(C)C)C(O)=C(C(N)=O)C(=O)[C@@]3(O)C(O)=C1C2=O [Tigecycline]	1.81	0.996	1.03	1.6	1.09	1.18
CCO[C@@H]1OC(=O)C[C@@H]1NC(=O)[C@@H]1CCCN1C(=O)[C@@H](NC(=O)c1ccc(N)c(Cl)c1)C(C)(C)C	0.836	1.87	2.17	1.85	1.04	1.35
CCC[C@@H]1C[C@@H](C(=O)N[C@@H]([C@H]2O[C@H](SC)[C@H](O)[C@@H](O)[C@H]2O)[C@H](C)Cl)N(C)C1 [Clindamycin]	0.793	0.77	0.629	1.14	0.601	0.602
CCOc1cc2ncc(C#N)c(Nc3ccc(F)c(Cl)c3)c2cc1NC(=O)/C=C/CN(C)C [Pelitinib (EKB-569)]	2.29	3.19	4.45	4.45	2.63	2.82
C[N+]1(C)CCC(OC(=O)C(O)(c2ccccc2)C2CCCC2)C1 (stereo not drawn) [Glycopyrrolate]	1.08	0.747	1.06	1.02	0.678	1.74
O=C(O)c1ccc(N2C(=O)/C(=C\c3ccc(-c4ccc([N+](=O)[O-])cc4)o3)C=C2c2ccccc2)cc1	0.841	1.23	0.74	0.72	1.83	0.995
OC[C@@H](O)[C@@H](O)[C@H](O)[C@@H](O)CO [Sorbitol]	1.36	0.586	0.79	0.737	0.791	1.21
C[C@@H]1O[C@@H](OC[C@H]2O[C@@H](Oc3c(-c4ccc(OCCO)c(OCCO)c4)oc4cc(OCCO)cc(O)c4c3=O)[C@H](O)[C@@H](O)[C@@H]2O)[C@H](O)[C@H](O)[C@H]1O [Troxerutin]	1.35	0.502	0.751	0.834	0.509	0.81
COc1ccc2cc(C(=O)O)ccc2c1 [6-Methoxy-2-naphthoic acid]	0.861	0.63	0.683	1.15	0.634	1.19
COc1ccc(CCN(C)CCCC(C#N)(c2ccc(OC)c(OC)c2)C(C)C)cc1OC (stereo not drawn) [Verapamil HCl]	0.99	0.567	0.723	1.41	0.719	
CC(=O)Nc1nnc(S(N)(=O)=O)s1 [Acetazolamide]	1.03	0.669	0.642	0.704	0.604	1.08
Nc1ccc2ncnc(NCCc3ccc(Oc4ccccc4)cc3)c2c1	1.67	1.95	1.06	1.68	3.12	0.755
Oc1ccc([C@H]2COc3cc(O)ccc3C2)cc1 (racemic)	1.39	0.796	1.27	0.952	0.464	0.928
CC(C)(C)c1cc(C(C)(C)C)c(NC(=O)c2c[nH]c3ccccc3c2=O)cc1O [Ivacaftor (VX-770)]	2.11	2.23	1.21	0.989	1.96	1.56
Cc1c(O)cccc1C(=O)N[C@@H](CSc1ccccc1)[C@H](O)CN1C[C@H]2CCCC[C@H]2C[C@H]1C(=O)NC(C)(C)C [Nelfinavir Mesylate]	1.88	2.45	1.22	1.59	1.01	1.16
O[C@@H](COc1cccc2ncccc12)CN1CCN(C2c3ccccc3[C@@H]3[C@H](c4ccccc42)C3(F)F)CC1 (stereo partly drawn)	1.12	1.33	0.754	0.764	0.675	1.43
CC1=C[C@H]2C(=O)O[C@H]3C[C@@H](C/C=C(\C)C[C@@H](C)/C=C/C=C4\CO[C@H](/C1=N\O)[C@@]42O)O[C@@]1(CC[C@H](C)[C@@H](C)O1)C3.CC[C@H]1O[C@]2(CC[C@@H]1C)C[C@@H]1C[C@@H](C/C=C(\C)C[C@@H](C)/C=C/C=C3\CO[C@@H]4/C(=N\O)C(C)=C[C@@H](C(=O)O1)[C@]34O)O2 [Milbemycin Oxime]	0.91	0.957	0.954	1.3	0.456	1.11
CCCCc1nc2cc(/C=C/C(=O)NO)ccc2n1CCN(CC)CC [Pracinostat (SB939)]	2.82	4.04	3.89	4.08	3.78	3.46
CN1CCN(CC(=O)N2c3ccccc3C(=O)Nc3cccnc32)CC1 [Pirenzepine dihydrochloride]	0.695	1.06	0.77	0.7	1.03	0.804
Cc1cc(C)cc(NC(=O)Cc2ccc(OC(C)(C)C(=O)O)cc2)c1 [Efaproxiral Sodium]	1.04	0.727	0.774	0.966	0.587	0.981

Structure (SMILES)	Euclidean distance (786-O)	Euclidean distance (A549)	Euclidean distance (DU145)	Euclidean distance (FB)	Euclidean distance (HEPG2)	Euclidean distance (OVCAR4)
Cc1ccccc1C(=O)Nc1ccc(C(=O)N2CCCC(O)c3cc(Cl)ccc32)c(C)c1 (stereo not drawn) [Tolvaptan]	1.6	0.937	0.873	1.14	0.957	0.738
NCCCC[C@H](NC(=O)[C@@H](NC(=O)[C@H](Cc1c[nH]c2ccccc12)NC(=O)[C@H](CCCCN)NC(=O)[C@H](CCCCN)NC(=O)[C@H](Cc1c[nH]c2ccccc12)NC(=O)[C@H](Cc1c[nH]c2ccccc12)NC(=O)[C@H](CCCCN)NC(=O)[C@@H](N)CCCCN)C(c1ccccc1)c1ccccc1)C(N)=O	4.67	1.24	1.35	1.8	1.2	2.23
C[C@H]1[C@H](NC(=O)/C(=N\OC(C)(C)C(=O)O)c2csc(N)n2)C(=O)N1S(=O)(=O)O [Aztreonam]	1.13	0.951	1.05	1.15	0.888	1.53
CO[C@@H]1[C@@H](O[C@@H]2O[C@H](C)[C@@H](O[C@H]3C[C@@](C)(O)[C@@H](OC(=O)CC(C)C)[C@H](C)O3)[C@H](N(C)C)[C@H]2O)[C@@H](CC=O)C[C@@H](C)[C@@H](O)/C=C/C=C/C[C@@H](C)OC(=O)C[C@H]1OC(C)=O [Josamycin]	1.22	1.07	0.712	1.59	1.01	1.06
CCS(=O)(=O)c1cccc(-c2cc(C(=O)NC3CCN(C)CC3)c(C)c3[nH]c4ncc(C)cc4c23)c1	3.1	3.9	2.89	3.63	2.3	2.17
NCC(=O)Nc1ccc(-n2nc(C(F)(F)F)cc2-c2ccc3c(ccc4ccccc43)c2)cc1	1.57	1.4	0.783	1.33	1.34	1.38
CCCC1CC(C(=O)NC(C(C)Cl)C2OC(SC)C(O)C(O)C2O)N(C)C1 (stereo not drawn) [Clindamycin alcoholate]	1.37	0.413	1.04	0.986	1.01	1.02
COc1ccccc1S(=O)(=O)Nc1ccc2c(c1)CN(C)C(=O)N2	1.98	1.83	1.91	2.84	2.74	1.87
CN(C)/N=N/c1[nH]cnc1C(N)=O [Dacarbazine]	1.42	0.981	1.94	1.25	2.73	0.871
CCCCC[C@H](O)/C=C/[C@H]1[C@H](O)CC(=O)[C@@H]1C/C=C\CCCC(=O)O [Prostaglandin E2 (PGE2)]	1.77	0.85	0.915	1.08	0.522	1.33
CCOc1ccc2nc3cc(N)ccc3c(N)c2c1 [Ethacridine lactate monohydrate]	2.72	2.06	3.08	3.62	3.62	1.62
Cc1nn(-c2ccccc2)c(C)c1C=NN1CCN(Cc2ccccc2)CC1	1.24	1.25	0.724	0.733	1.16	1.34
C[C@H](CCC(=O)O)[C@H]1CC[C@H]2[C@@H]3CC[C@@H]4C[C@H](O)CC[C@]4(C)[C@H]3C[C@H](O)[C@]12C [Deoxycholic acid]	0.886	0.94	0.997	0.74	0.87	1.36
COC(=O)C1=C(C)NC(C)=C(C(=O)OC)C1c1ccccc1[N+](=O)[O-] [Nifedipine]	1.37	0.783	0.776	1.11	1.58	
CC(C)c1c(C(=O)Nc2ccccc2)c(-c2ccccc2)c(-c2ccc(F)cc2)n1CC[C@@H](O)C[C@@H](O)CC(=O)O [atorvastatin]	1.57	1.35	3.44	3.29	0.836	1.24
C[C@@H](CN1CC(=O)NC(=O)C1)N1CC(=O)NC(=O)C1 [Dexrazoxane HCl (ICRF-187. ADR-529)]	1.38	1.71	1.21	1.96	1.47	1.89
N[C@@H](CCC(=O)O)C(=O)O [(S)-Glutamic acid]	1.39	0.982	1.47	0.799	0.834	1.57
CN(C)CCN(Cc1ccccc1)c1ccccn1 [Tripelennamine HCl]	1.42	0.863	0.966	1.05	0.581	1.72
CCCOc1ccc(C(=O)OCCN(CC)CC)cc1N [Proparacaine HCl]	1.06	1.11	1.7	1.27	0.765	1.27
CC1=NN(c2ccc(C)c(C)c2)C(=O)/C1=N\Nc1cccc(-c2cccc(C(=O)O)c2)c1O [Eltrombopag]	2.4	1.81	3.38	2.71	3.89	2.45
CCS(=O)(=O)CCn1c([N+](=O)[O-])cnc1C [Tinidazole]	0.626	0.68	0.693	0.579	0.533	1.48
COc1ccccc1O [Guaiacol]	0.884	0.854	0.891	1.19	0.511	1.43
CO[C@H]1C[C@@H]2CC[C@@H](C)[C@@](O)(O2)C(=O)C(=O)N2CCCC[C@H]2C(=O)O[C@H]([C@H](C)C[C@@H]2CC[C@@H](OP(C)(C)=O)[C@H](OC)C2)CC(=O)[C@H](C)/C=C(\C)[C@@H](O)[C@@H](OC)C(=O)[C@H](C)C[C@H](C)/C=C/C=C/C=C/1C [Deforolimus]	2.73	2.02	1.35	3.08	1.23	2.14
